High-throughput results as filed in PubChem.
Hits are enriched below; roughly 1.5% of the tested compounds scored in any of these assays.
Bcl-xL primary = inhibitors of human Bcl-xL, primary screen, biochemical, fluorescence polarization, HTS; Bcl-2-like protein 1 (Homo sapiens), Q07817; GST-Bcl-xL / FITC-Bim BH3 peptide fluorescence polarization; inhibition, % at 10.9 µM; actives 0.7% (n = 320,000); AID 2129, 2009;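 active = inhibition above the mean of all tested compounds plus 3 SD, cutoff set per campaign, cut at about 30% in these data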;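 also: 0% = DMSO wells and 100% = unlabeled Bim-BH3 peptide competitor; inhibitors lower millipolarization by displacing the labeled peptide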
GLD-1 RNA inh = GLD-1/TGE RNA complex disruptors, primary screen, biochemical, fluorescence polarization; purified GLD-1 + fluorescein TGE RNA; inhibition, % at 5.96 µM; actives 0.44% (n = 320,000); Female germline-specific tumor suppressor gld-1 (Caenorhabditis elegans), Q17339;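 active = percent inhibition above a per-plate cutoff, the plate mean of test compounds plus 3 SD, cut at about 30% in these data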;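 also: 0% = DMSO wells with GLD-1 and probe and 100% = wells lacking GLD-1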
E coli Lon inh = inhibitors of E. coli Lon protease, primary screen, biochemical, fluorescence polarization; P0A9M0; purified E. coli Lon protease; inhibition, % at 7.94 µM; actives 0.42% (n = 360,000); in the data active = inhibition above about 13%, passing the limit was not always enough;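 also: 0% = enzyme with probe and DMSO and 100% = no enzyme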
MCL1-BIM inh = inhibitors of MCL1 binding to BIM-BH3, primary screen, biochemical, fluorescence polarization; Induced myeloid leukemia cell differentiation protein Mcl-1 (Homo sapiens), Q07820; GST-MCL1 / FITC-Bim-BH3 fluorescence polarization; inhibition, % at 10.9 µM; actives 0.68% (n = 320,000);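 active = inhibition above the mean inhibition of all tested compounds plus 3 SD, set per campaign, cut at about 40% in these data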;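 also: 0% = DMSO wells and 100% = unlabeled Bim-BH3 peptide control; higher means more loss of mP so more displacement of Bim peptide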
MEX-5 binding = MEX-5 zinc finger RNA-binding disruptors – biochemical, C. elegans, fluorescence polarization, MLPCN library, primary screen. Zinc finger protein mex-5 (Caenorhabditis elegans), Q9XUB2. MEX-5/FITC-TCR2 RNA binding; hits give low values. activity score (negative = inhibition of binding), % at 10 µM. actives 0.38% (n = 300,000). AID 1832, 2009;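 active = inhibition past about -25% in most replicates, and total fluorescence under double the plate's negative control median, limit read from the data; inconclusive = replicates evenly split on the limit, or fluorescence at least double controls; inactive = too little inhibition in most replicates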;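 also: 0% = DMSO and -100% = 5 µM competing unlabeled TCR2 RNA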
Target sequence (Q9XUB2 whole entry, looked up): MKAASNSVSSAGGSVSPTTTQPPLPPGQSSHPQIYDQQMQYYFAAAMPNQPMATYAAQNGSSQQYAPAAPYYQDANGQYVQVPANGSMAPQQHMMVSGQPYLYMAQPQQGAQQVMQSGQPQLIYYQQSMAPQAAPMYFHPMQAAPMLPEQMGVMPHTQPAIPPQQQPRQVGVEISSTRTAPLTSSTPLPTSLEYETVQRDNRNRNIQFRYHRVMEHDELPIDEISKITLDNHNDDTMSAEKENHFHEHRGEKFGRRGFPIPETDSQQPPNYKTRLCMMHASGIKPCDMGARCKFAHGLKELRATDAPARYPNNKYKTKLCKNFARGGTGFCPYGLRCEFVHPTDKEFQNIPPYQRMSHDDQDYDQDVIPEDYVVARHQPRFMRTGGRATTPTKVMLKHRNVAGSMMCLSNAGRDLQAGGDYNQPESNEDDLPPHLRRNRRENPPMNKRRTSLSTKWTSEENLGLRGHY
EBV gp42 inh = Epstein-Barr virus gp42 inhibitors, primary screen, biochemical, uHTS, fluorescence polarization; Glycoprotein 42 (Epstein-Barr virus (strain AG876)), Q1HVG2; AID 1085, 2008; Fluorescence polarization binding assay, mP read-out; inhibition, % (tested at 21.74 µM); actives 0.42% (n = 220,000); in the data active = inhibition above about 50%
Target sequence (Q1HVG2 whole entry, looked up): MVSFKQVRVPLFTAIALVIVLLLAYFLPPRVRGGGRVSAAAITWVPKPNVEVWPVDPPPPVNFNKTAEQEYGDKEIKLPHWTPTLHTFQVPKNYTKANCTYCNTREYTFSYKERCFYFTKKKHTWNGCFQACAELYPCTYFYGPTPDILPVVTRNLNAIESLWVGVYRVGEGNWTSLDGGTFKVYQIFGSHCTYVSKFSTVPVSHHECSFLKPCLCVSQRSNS
eLon confirm = E. coli Lon protease inhibitor retest, confirmation, biochemical, fluorescence polarization; shares compounds with E coli Lon inh; purified E. coli Lon; inhibition, % at 7.94 µM; actives 31% (n = 1,400); AID 602230, 2012; in the data active = inhibition above about 16%;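 also: 0% = enzyme with probe and DMSO and 100% = no enzyme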
Active calls of the source: *; ? = inconclusive; . = no result given; + = active, no number.

SMILES | Bcl-xL primary | GLD-1 RNA inh | E coli Lon inh | MCL1-BIM inh | MEX-5 binding | EBV gp42 inh | eLon confirm
CCOC(=O)C1=CCN(S(=O)(=O)c2cccc(Cl)c2)C1c1ccc(Br)cc1 (stereo not drawn) | . | . | -11 | . | . | . | .
O=S(=O)(c1ccc(F)cc1)N1CN(Cc2ccco2)c2nc3ccccc3nc21 | 28 | 20 | 44* | 24 | 1 | 11 | -37
N#CCC(=O)N/N=C/c1ccc(OC2CSC2)cc1 | 0 | -4 | 25* | 8 | -1 | -14 | -39
O=C1C=CC(=O)c2c(O)c(N3CCN(CCOCCO)CC3)c(Br)c(O)c21 | . | . | 126* | . | . | . | 114*
CCOC(=O)c1[nH]c(C)c(C(=O)OCC(=O)N2CCc3ccccc32)c1C | 1 | -3 | 139* | 1 | -2 | -26 | -13
Cc1ccc(NC(=O)COC(=O)c2ccc(Br)o2)cc1S(=O)(=O)N1CCCCC1 | 2 | 3 | 23* | 1 | . | . | 20*
Cc1ccc(CNC(=O)C(OC(=O)c2cccs2)C(C)C)cc1 (stereo not drawn) | 0 | 3 | 28* | 8 | 0 | . | -14
CN(C)c1ccc(C(=S)N2CCNCC2)cc1 | 3 | -2 | 1 | -1 | 0 | 0 | .
O=C(Nc1ccc(S(=O)(=O)Nc2ncccn2)cc1)c1ccc(Br)s1 | 5 | 5 | 28* | 4 | 0 | -15 | 34*
Cc1ccccc1OCCNc1cc(N2CCN(CCO)CC2)ccc1[N+](=O)[O-] | -2 | 6 | -12 | -5 | 0 | -2 | .
COCc1cc(=O)[nH]c(/N=C(\N)Nc2c(F)cccc2F)n1 | 4 | 9 | -1 | 4 | 0 | -8 | .
Cc1ccc(S(=O)(=O)NC(=O)C2(C)CCN2C(=O)c2ccccc2CCc2ccccc2)nc1 (stereo not drawn) | . | . | 5 | . | . | . | .
O=C1CN(S(=O)(=O)c2cccc(Cl)c2Cl)CCN1 | . | . | 44* | . | . | . | 14
C=CCn1c(SCC(=O)Nc2sc3c(c2C#N)CCC(C)C3)nc2cc(C(=O)O)ccc2c1=O (stereo not drawn) | . | 3 | 48* | . | . | . | 2
Cc1cc(C)c2nc3sc(=Cc4ccc(-c5ccccc5C(=O)O)o4)c(=O)n3c2c1 | . | . | -19 | . | . | . | .
Cc1ccc(N2C(=O)CC(NCC3CCCO3)C2=O)cc1 (stereo not drawn) | 9 | 0 | -14 | -1 | 0 | -11 | .
CCC(C)(C)n1nnnc1C(C(C)C)N(Cc1cccnc1)Cc1ccco1 (stereo not drawn) | 0 | 2 | -6 | -6 | 1 | 0 | .
CC(=O)Nc1cccc(NC(=O)CSc2nc(=O)n(CCN3CCOCC3)c3c2CCC3)c1 | 3 | -9 | 105* | 1 | -2 | . | -114
Cc1cc(=O)n2c(n1)SCOC2 | 1 | 2 | 5 | 1 | -1 | 4 | .
Cc1ccc(S(=O)(=O)NCc2ccncc2)cc1 | 2 | 8 | -5 | -5 | 0 | -8 | .
COc1ccc(CNC(=S)NC(C)CCc2ccccc2)cc1 (stereo not drawn) | 7 | -2 | -8 | 10 | 1 | 1 | .
CCN(CC)c1ccc2nc3ccc(N)cc3[n+](-c3ccccc3)c2c1 | . | . | 170* | . | . | . | 124*
CCc1nc2ccc(C(=O)NCc3ccc(OC)cc3)cn2c1N(C)CCC(C)C | . | . | 4 | . | . | . | .
O=C(Nc1cccc2ccccc12)c1csc([C@@H]2O[C@H](CO)[C@@H](O)[C@H]2O)n1 | . | . | 4 | . | . | . | .
COC(=O)Cn1nc(-c2ccc(C)cc2)c2ccccc2c1=O | 3 | 2 | 0 | 4 | 4 | 10 | .
SMILES | Bcl-xL primary | GLD-1 RNA inh | E coli Lon inh | MCL1-BIM inh | MEX-5 binding | EBV gp42 inh | eLon confirm
O=C(NC(=S)NNS(=O)(=O)c1ccccc1)c1ccccc1[N+](=O)[O-] | 9 | 0 | 23* | 10 | -5 | 4 | -48
CCOc1ccccc1OCC(=O)Nc1cccc(S(=O)(=O)N2CCCCCC2)c1 | 1 | -6 | 60* | 1 | -1 | . | -6
CCCn1c(C(C)Nc2nc(C)cs2)nc2cc(Cl)c(Cl)cc21 (stereo not drawn) | 0 | 6 | 116* | 4 | 4 | . | -2
CC1(C)CC=C(NNC(=O)c2cccnc2)C(=O)C1 | 14 | 67* | 21* | 16 | -12 | -5 | -8
O=C(O)c1ccccc1C(=O)Nc1ccc(-n2nccc2C(F)(F)F)cc1 | 4 | 7 | -2 | 3 | -3 | -3 | .
CCN1CCN(C(CNS(=O)(=O)c2ccccc2)c2cccnc2)CC1 (stereo not drawn) | 6 | 7 | 19* | 3 | 3 | . | -6
CCN(CC(=O)NCc1ccc(F)cc1)CC(=O)Nc1cc(S(=O)(=O)N(C)C)ccc1C | -10 | -1 | -3 | -11 | . | . | .
COc1ccc(/C=C/C(=O)NCCCNC(=O)/C=C/c2ccc(OC)c(OC)c2)cc1OC | 1 | -1 | 7 | -4 | 1 | . | .
Clc1ccc(-c2nc3ccc(Cl)cn3c2Cc2ccsc2)cc1 | . | . | 25* | . | . | . | 3
Cn1c2ccccc2c2cc(/C=N/NC(=O)c3ccc(N)cc3)ccc21 | 9 | 0 | 20* | 3 | -3 | . | 2
COc1ccc(/C=C/C(=O)N2CCN(c3ccccn3)CC2)c(OC)c1OC | -1 | 3 | 62* | -1 | 2 | . | -5
COC1=CC(=NCl)C=CC1=NCl | . | . | 45* | . | . | . | 39*
C/C=C/COc1nc2c(c(=O)n(C)c(=O)n2C)n1C | 10 | 1 | 0 | 8 | -1 | -8 | .
Cc1c(Br)cc(C(=O)O)c(C)c1C | 3 | 7 | 9 | 8 | 0 | -14 | .
Cc1cccnc1C(NC(=O)C1CCN(CCCc2ccccc2)CC1)c1ccc(F)cc1 (stereo not drawn) | . | . | 0 | . | . | . | .
CC1CCCN(C(=O)C(=O)c2cn(CC(=O)N3CCCCCC3)c3ccccc23)C1 (stereo not drawn) | 8 | 4 | 21* | 5 | -10 | . | 10
COc1ccc(C(=O)NNC2=CC(=O)CC(C)(C)C2)cc1OC | 1 | 3 | 17* | -12 | -11 | -17 | 1
Cc1ccnc(N2C(=O)c3ccccc3C2=O)c1 | 3 | -2 | 8 | 3 | 0 | . | .
CCOC(=O)c1ccc2c(c1)C1C=CCC1C(C(=O)OCC)N2 (stereo not drawn) | 25 | 0 | -4 | 22 | -1 | . | .
O[C@H]1C[C@H](c2ccccc2)N(CC2CCCCC2)C[C@@H]1n1cc(C2CC2)nn1 | . | . | 10 | . | . | . | .
COc1cccc(NC(=S)N2CCN(c3ccccn3)CC2)c1 | 0 | -5 | + | -1 | 1 | -14 | -3
